Results: the supplement of paper PMC3724861
The entries come from a sample that favours hits as a whole. The hit rate among all sequences tested is not known here.

Each sequence was assayed on T1, Caupolican (Caup) homeodomain DNA-binding domain (assay: PBM E-score (8-mer, recovered from the published 9-mer minima) (E-score (dimensionless, -0.5 to 0.5)); Drosophila protein; higher = stronger relative binding preference, active = 0.31 or more).
T1 sequence: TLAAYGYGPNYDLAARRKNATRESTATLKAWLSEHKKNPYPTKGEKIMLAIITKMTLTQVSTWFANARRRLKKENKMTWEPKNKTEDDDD
Summary of the method: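 Caup's homeodomain DNA-binding domain (residues 214-303) was made by in vitro transcription and translation and applied at 100 nM to custom-designed protein binding microarrays. Each value is an enrichment score that gives relative binding preference for a short DNA word, with higher meaning stronger. The 8-mer values were recovered from published 9-mer scores, each of which was the minimum of its two constituent 8-mer scores. A cutoff of 0.31 marks candidate sites.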

Sequence | PBM E-score
ACGGCAGT | -0.0873 (inactive)
CGTATAGC | -0.0127 (inactive)
CTACAACA | 0.332 (active)
CCCATGTC | 0.309 (inactive)
GTCATCTA | 0.0593 (inactive)
ACAAGCAG | 0.229 (inactive)
TCGTATAA | 0.121 (inactive)
AGTTATTG | 0.11 (inactive)
CCGGACGG | -0.297 (inactive)
AGTACACG | 0.376 (active)
CTATCTGA | 0.0431 (inactive)
ATGTTCAA | 0.327 (active)
CAGAACAG | 0.0845 (inactive)
CAACAAGG | 0.338 (active)
GAACACTA | 0.103 (inactive)
AGGCTTTC | -0.088 (inactive)
CTGTTATA | 0.187 (inactive)
ACGCTGTG | 0.0319 (inactive)
TCATGGAA | 0.0375 (inactive)
CGATATAC | 0.0606 (inactive)
TAGTGTCA | 0.182 (inactive)
CCAATGTC | 0.0611 (inactive)
CGGGAAAA | -0.0322 (inactive)
ACGCAACA | 0.215 (inactive)
TCTGTAAA | 0.0832 (inactive)
GGCAAGCA | -0.119 (inactive)

Sequence | PBM E-score
GCTTACAA | 0.22 (inactive)
TACATATA | 0.379 (active)
CGATATTA | 0.219 (inactive)
CTTGTAGA | 0.248 (inactive)
ATTAGTAG | 0.212 (inactive)
GAGAACGC | -0.0756 (inactive)
ATGTTCGG | 0.244 (inactive)
GATGCCCA | -0.0463 (inactive)
GATACACA | 0.241 (inactive)
GCAAGCAA | -0.0127 (inactive)
ACATGATC | 0.357 (active)
GCATTTAA | 0.11 (inactive)
AAGCACTG | 0.0317 (inactive)
CATGTATA | 0.418 (active)
TAAGTACA | 0.332 (active)
CTTCCAAG | -0.0467 (inactive)
ATGGCGTA | 0.002 (inactive)
ATACAACG | 0.283 (inactive)
CCGAGTCG | -0.169 (inactive)
ATGTTGAG | 0.132 (inactive)
GCAAGGTA | 0.0505 (inactive)
AACGACAT | 0.358 (active)
GTATACAC | 0.249 (inactive)
AACAAGCT | 0.312 (active)
CACATATG | 0.15 (inactive)
GATGACAC | 0.219 (inactive)

Sequence | PBM E-score
TGTCATAA | 0.338 (active)
AACATGAT | ≥ 0.424 (active)
CTTGTATA | 0.353 (active)
GTACATCA | 0.383 (active)
ACACCCGC | -0.0419 (inactive)
ATACAAGC | 0.316 (active)
ACGATGTC | 0.261 (inactive)
GATGTCCA | 0.195 (inactive)
CCACAGCC | -0.141 (inactive)
TGATAACA | 0.322 (active)
GACAAACC | 0.0748 (inactive)
ACATGGAT | 0.374 (active)
AACCCCCG | -0.284 (inactive)
AGCACTGA | -0.0101 (inactive)
AACATCAA | ≥ 0.316 (active)
AGGTAACC | -0.0119 (inactive)
ATCGTGTC | 0.336 (active)
ATATGACA | 0.336 (active)
AGATCATC | 0.12 (inactive)
AACATCTC | 0.254 (inactive)
GTACATTA | 0.322 (active)
ATATGCTG | 0.0997 (inactive)
ACGCTGAG | -0.175 (inactive)
CCACGATA | 0.0391 (inactive)
CTACATGA | 0.36 (active)
AGCTCAAT | -0.0704 (inactive)

Sequence | PBM E-score
ACATCAAA | 0.26 (inactive)
AGTCATTG | 0.121 (inactive)
ACAACATG | 0.441 (active)
GTATAACA | 0.338 (active)
ATGAACAT | 0.326 (active)
CAAATGTC | 0.141 (inactive)
GGCCGCGA | -0.26 (inactive)
AATTACAG | 0.244 (inactive)
CCATGGTA | 0.133 (inactive)
AAATATGT | 0.335 (active)
CACGTACA | 0.261 (inactive)
GACATACA | 0.389 (active)
ATCACATG | 0.286 (inactive)
CAACGCAA | 0.0313 (inactive)
ACCATGGC | 0.0502 (inactive)
ACTATGTC | 0.302 (inactive)
CCCAGCAG | -0.201 (inactive)
ACAAACAA | 0.317 (active)
CGAATTGC | -0.0371 (inactive)
ATTATGTC | 0.227 (inactive)
GACAACGA | 0.179 (inactive)
ATGTCAAT | 0.359 (active)
CTATGTTA | 0.294 (inactive)
CGCGTACC | -0.0687 (inactive)
AACATAAC | 0.318 (active)
GTGTACTA | 0.34 (active)

Sequence | PBM E-score
ACATGCGG | 0.195 (inactive)
CTATGTGC | 0.0747 (inactive)
ATTGTTTA | 0.186 (inactive)
AGACCCCT | -0.143 (inactive)
CATGTACA | 0.469 (active)
AGATACAA | 0.296 (inactive)
TTACACAA | 0.311 (active)
ACTTGTTA | 0.368 (active)
AAGACATA | 0.229 (inactive)
GCCCCGGC | -0.316 (inactive)
CCATCATA | 0.02 (inactive)
TACTGCAA | 0.125 (inactive)
ACAAGTAA | 0.331 (active)
GCGACCGC | -0.261 (inactive)
CTGATGTA | 0.251 (inactive)
CACTTCCG | -0.121 (inactive)
AGTGTAAG | 0.215 (inactive)
CTGAACAC | 0.235 (inactive)
CACTAATA | 0.118 (inactive)
GTGACCGA | -0.0686 (inactive)
CTATTACC | 0.0284 (inactive)
GTGAACAC | 0.256 (inactive)
CTTGTAAA | 0.365 (active)
ACTTGACC | -0.0545 (inactive)
CTGTAGTC | 0.0608 (inactive)
CGACATGC | 0.386 (active)

Sequence | PBM E-score
ATGTACCG | 0.287 (inactive)
AGTACAAC | 0.275 (inactive)
CATTACCA | 0.119 (inactive)
GTTGTCCA | ≥ 0.336 (active)
ACCCAAGC | -0.122 (inactive)
GCCATGCA | -0.0297 (inactive)
TAACGCTA | -0.0254 (inactive)
CTGTACTC | 0.082 (inactive)
AACTCGGG | -0.0964 (inactive)
AGTGCGGG | -0.187 (inactive)
CAAAGTTC | -0.0431 (inactive)
AACACGGC | 0.166 (inactive)
CATTACAC | 0.311 (active)
ATTAGTGA | 0.107 (inactive)
CAACACAA | 0.241 (inactive)
CTTGAAGA | -0.0903 (inactive)
ATGTTGAC | 0.322 (active)
AGCACATA | 0.0614 (inactive)
AATATGTG | 0.259 (inactive)
AGTTGTAA | 0.279 (inactive)
AGTCTAAG | 0.0473 (inactive)
GTACAATA | 0.306 (inactive)
CTTGTCTA | 0.281 (inactive)
ACGTGTCG | 0.301 (inactive)
ACAACAAG | 0.362 (active)
ATGGTACG | 0.0989 (inactive)

Sequence | PBM E-score
CCCTTGTC | 0.177 (inactive)
ATAACAAT | 0.254 (inactive)
GAACACAC | 0.217 (inactive)
ACCGGTTA | -0.00609 (inactive)
CAAGTACC | 0.159 (inactive)
GCCCAGCC | -0.262 (inactive)
CGACATTA | 0.202 (inactive)
GCATGGCA | -0.0563 (inactive)
TAAGTAGA | 0.11 (inactive)
GCCGGGTA | -0.161 (inactive)
ATGTCAAC | 0.324 (active)
ATTTACAG | 0.137 (inactive)
AACCATGG | 0.0193 (inactive)
TAGCAAGA | 0.142 (inactive)
CATGACTA | 0.198 (inactive)
AAACAAAA | 0.189 (inactive)
ACATGTCC | 0.438 (active)
AAGGGCGC | -0.172 (inactive)
GGCAGCTA | -0.136 (inactive)
ACGACAAC | 0.339 (active)
CGGTTCAA | -0.15 (inactive)
AAACGTGA | 0.0748 (inactive)
GTCATGTA | 0.43 (active)
AAGTACCA | 0.195 (inactive)
ACCGTGTG | 0.115 (inactive)
TCATGTCA | 0.391 (active)

Sequence | PBM E-score
CCGCATAG | -0.0554 (inactive)
ATATGTCC | 0.261 (inactive)
ATTTACAC | 0.259 (inactive)
AAGTAGTC | 0.159 (inactive)
CAAGAACA | 0.187 (inactive)
AATACAAT | 0.226 (inactive)
GCCCTGCA | -0.173 (inactive)
ATCAGTCC | -0.143 (inactive)
GCATTGGC | -0.14 (inactive)
GTTCGCGA | 0.066 (inactive)
ATATGATG | 0.183 (inactive)
CTGATTAA | 0.162 (inactive)
ATGTGTAA | 0.332 (active)
ATGACAGG | 0.117 (inactive)
CCGTGTCA | 0.278 (inactive)
ACCAGTTC | -0.0567 (inactive)
AACACGCT | 0.267 (inactive)
AGCGTAGC | -0.111 (inactive)
CGCGTAGC | -0.153 (inactive)
GCGTAGTA | 0.0285 (inactive)
CATGAACG | 0.0839 (inactive)
ATTCATGG | -0.039 (inactive)
ATGCTGAC | 0.119 (inactive)
GATATGAA | 0.0673 (inactive)
AATCATGG | 0.0994 (inactive)
CGTTGTTA | 0.305 (inactive)

Sequence | PBM E-score
TATATACA | 0.355 (active)
ACATATTA | 0.33 (active)
ACAACCTC | 0.169 (inactive)
CATGTCCC | 0.33 (active)
CTAACGGA | -0.0298 (inactive)
ATTACAAT | 0.298 (inactive)
CATGTGTA | 0.308 (inactive)
AAAACACG | 0.303 (inactive)
AGTTGTTC | 0.261 (inactive)
ACCTTAAA | -0.0366 (inactive)
GTGATGTA | ≥ 0.383 (active)
AGTACCAG | 0.0977 (inactive)
CAGATGTA | 0.247 (inactive)
GCATGCAC | 0.0682 (inactive)
AATAACAC | 0.284 (inactive)
GGCCAGTA | -0.128 (inactive)
GCTAGATA | 0.0474 (inactive)
ATCTTGTC | 0.308 (inactive)
TAGGTTAA | 0.0795 (inactive)
GCGAGAGA | -0.0945 (inactive)
AAGGCGAC | 0.00668 (inactive)
